Data published in paper PMC4336329 (PLoS ONE, 2015).
The whole screen tested about 310,000 compounds, of which about 14,000 (4.5%) showed an effect of 50% or more. Effects have a minus sign here. The sample holds strong results, similar compounds and a random draw of the others, so the mix is not that of the screen.

Molecular target: human ether-à-go-go-related gene (hERG) potassium channel (human, UniProt Q12809)
Assay: primary screen, population patch clamp on CHO cells stably expressing hERG; higher = less effect of the substance
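Note: peak tail current of the secondary pulse compared with the same well before compound.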

human ether-à-go-go-related gene (hERG) potassium channel, sequence (Q12809 whole entry, looked up): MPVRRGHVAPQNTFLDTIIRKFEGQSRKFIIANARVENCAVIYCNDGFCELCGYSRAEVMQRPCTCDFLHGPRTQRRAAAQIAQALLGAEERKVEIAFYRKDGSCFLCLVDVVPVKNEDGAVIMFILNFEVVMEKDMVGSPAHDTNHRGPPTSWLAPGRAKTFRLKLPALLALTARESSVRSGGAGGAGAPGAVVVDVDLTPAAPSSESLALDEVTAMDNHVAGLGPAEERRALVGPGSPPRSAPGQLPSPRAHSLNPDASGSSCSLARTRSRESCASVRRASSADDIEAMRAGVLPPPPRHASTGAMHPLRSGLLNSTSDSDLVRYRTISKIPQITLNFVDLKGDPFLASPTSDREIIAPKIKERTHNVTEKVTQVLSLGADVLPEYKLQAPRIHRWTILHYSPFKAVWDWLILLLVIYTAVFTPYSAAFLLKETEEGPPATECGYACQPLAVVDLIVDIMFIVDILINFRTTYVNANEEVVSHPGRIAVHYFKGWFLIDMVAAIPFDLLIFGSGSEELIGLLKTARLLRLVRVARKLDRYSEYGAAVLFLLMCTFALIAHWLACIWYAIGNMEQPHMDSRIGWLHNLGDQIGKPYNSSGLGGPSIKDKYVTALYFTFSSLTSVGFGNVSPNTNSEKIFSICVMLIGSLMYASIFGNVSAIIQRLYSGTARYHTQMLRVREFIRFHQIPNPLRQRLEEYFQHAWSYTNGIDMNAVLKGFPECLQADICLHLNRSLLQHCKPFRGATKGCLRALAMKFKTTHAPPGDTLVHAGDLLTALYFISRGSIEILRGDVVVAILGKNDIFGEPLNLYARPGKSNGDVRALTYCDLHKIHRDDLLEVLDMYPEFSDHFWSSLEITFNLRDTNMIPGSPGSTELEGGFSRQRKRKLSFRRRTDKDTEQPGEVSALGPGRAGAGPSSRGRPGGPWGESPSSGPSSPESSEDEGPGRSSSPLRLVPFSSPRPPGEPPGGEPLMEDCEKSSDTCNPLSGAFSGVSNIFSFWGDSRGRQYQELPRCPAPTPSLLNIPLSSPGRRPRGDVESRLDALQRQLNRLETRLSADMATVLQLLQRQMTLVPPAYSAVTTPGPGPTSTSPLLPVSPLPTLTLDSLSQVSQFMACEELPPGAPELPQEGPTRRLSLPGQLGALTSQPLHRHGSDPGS

Row | SMILES | hERG current change (%, negative = inhibition) at 10uM [%]
1 | CCCCNC(=O)c1cc2ccccc2s1 | 10.8
2 | CC(C)n1c(SCC(=O)Nc2ccc(F)cc2)nnc1C1CC1 | -50.1
3 | CC1(C)CC(=O)C2=C(C1)OC(N)=C(C#N)C2c1ccccc1 (stereo not shown) | -14.4
4 | Cc1ccc(CN(C)C(=O)c2ccccc2Sc2ccccc2C#N)cc1 | 23.4
5 | CCOCC(O)CSCc1ccc(Cl)cc1 (stereo not shown) | 1.1
6 | COc1ccc(-n2c(SC3CCOC3=O)nc3ccccc3c2=O)cc1OC (stereo not shown) | -4.64
7 | O=C(NCCN1CCN(C(=O)c2ccc(Br)cc2)CC1)c1ccc(Br)cc1 | -71.3
8 | COC(=O)C1=C(C(=O)OC)[C@@H]2N(C)c3ccc(OC)cc3[C@@]23C[C@@H](C(=O)OC)N(C(=O)NCCBr)C3=N1 | -32.9
9 | CCCCCc1cc(=O)oc2c(C(CCN3CCCCC3)c3ccc(OC)cc3)c(OC)cc(OC)c12 (stereo not shown) | -59.1
10 | O=C(COc1ccccc1)NC1CCN(Cc2ccccc2)CC1 | -50.4
11 | O=C(NC1CCN(Cc2ccccc2)CC1)c1c(Cl)cccc1Cl | -10.7
12 | O=C1CC(c2cccnc2)=NN1c1ccc(Cl)cc1Cl | 12.1
13 | O=C(CSc1nnc(-c2ccccc2)n1C1CCCCC1)N1CCCC1 | -6.76
14 | COc1ccc(OC)c(NC(=O)CCc2nnc3ccc(NCc4ccco4)nn23)c1 | -15.2
15 | Cc1cc(NCCCN2CCOCC2)n2c(nc3ccccc32)c1C#N | -23.3
16 | COCc1c(C(=O)Nc2ccc3nc(N4CCOCC4)sc3c2)oc2ccccc12 | -31.2
17 | Cc1ccc(C2=NNC(C(O)C(O)C(O)CO)S2)cc1 (stereo not shown) | 11.6
18 | O=C(O)C1CCN1C1CCCCC1 (stereo not shown) | 5.54
19 | O=C(CN(Cc1ccc2c(c1)OCO2)C(=O)CNC(=O)c1ccco1)NC1CCCCC1 | -7.83
20 | Cc1cc(=O)[nH]c(/N=C(\N)Nc2cccc3ccccc23)n1 | 11.5
21 | N#Cc1ccc(-c2cn(-c3ccccc3)c3[n+]2CCCS3)cc1.[Br-] | 16.3
22 | O=C(CN1CCCCC1)N1N=C(c2cccs2)CC1c1cccs1 (stereo not shown) | -58.7
23 | CC(C)(CC(=O)O)CC(=O)N1CCN(c2nc3ccc(Cl)cc3s2)CC1 | 14.2
24 | CN1CCCC(C(O)(c2ccccc2)c2ccccc2)C1 (stereo not shown) | 16.3
25 | Cc1ccc(-c2nn3nnnc3c3ccccc23)cc1C | -1.31
26 | CCOc1ccc2[nH]c3c(NCCOC)ncnc3c2c1 | -9.5
27 | Cc1ccc(C(=O)N2CCC(Cc3ccccc3)CC2)cc1[N+](=O)[O-] | -63.8

Row | SMILES | hERG current change (%, negative = inhibition) at 10uM [%]
28 | Cc1ccc(S(=O)(=O)Nc2c(NC3CCCCC3)c3ccccc3oc2=O)cc1 | -33.9
29 | O=C(Oc1cccc([N+](=O)[O-])c1)C1CCN(C(=O)c2ccc(F)cc2)CC1 | -41
30 | O=C(c1ccc(S(=O)(=O)N2CCOCC2)cc1)N1CCc2ccccc2C1 | -4.25
31 | Cc1cccc(C)c1N(CC(=O)N(C)Cc1ccccc1)S(C)(=O)=O | 3.99
32 | O=C(CCNS(=O)(=O)c1ccc(Cl)cc1)OCC(=O)N1CCN(C(=O)c2ccco2)CC1 | -47.4
33 | OCCC1CN(Cc2cn[nH]c2C2CCCCC2)CCN1Cc1ccccc1 (stereo not shown) | 0.824
34 | CS(=O)(=O)c1ccc2nc(NC(=O)c3ccc(Cl)cc3)sc2c1 | 6.42
35 | O=C(COC(=O)CCc1nc2ccccc2n1-c1ccccc1)Nc1ccc(N2CCCCC2)cc1 | 2.85
36 | Cc1cccc(C(=O)N(NC(=O)Oc2ccccc2)C(C)(C)C)c1 | -13
37 | CCOC(=O)N1CCN(C(=O)C2COc3ccccc3O2)CC1 (stereo not shown) | -2.28
38 | O=C(Nc1ccccc1C(=O)Nc1ccccn1)c1cccc([N+](=O)[O-])c1 | -58.2
39 | O=C(NCC(c1cccnc1)N1CCN(c2ccc(F)cc2)CC1)OCc1ccccc1 (stereo not shown) | -56.8
40 | Clc1ccc(Cn2nnc(-c3ccc(N4CCOCC4)cc3)n2)cc1 | 4.16
41 | CCOC(=O)c1cc(-c2ccccc2C)n(CC2CC(c3cccc([N+](=O)[O-])c3)=NO2)n1 (stereo not shown) | 0.113
42 | Cc1ccc(NC(=O)C2CCN(S(=O)(=O)c3c(C)noc3/C=C/N(C)C)CC2)cc1 | -5.19
43 | CCCCSc1nnc([C@@H]2CCCN2C(=O)OC(C)(C)C)o1 | -12.2
44 | Cc1ccc(-c2nc3ccccc3c(=O)n2CCCn2ccnc2)cc1 | -57.7
45 | CCOC(=O)C1(CCc2ccccc2)CCN(C2Cc3ccccc3C2)CC1 | -64.8
46 | CC(=O)NCC(O)c1ccc([N+](=O)[O-])cc1 (stereo not shown) | 13.6
47 | Cc1ccc(NCC(=O)N=Nc2c(O)[nH]c3ccc([N+](=O)[O-])cc23)cc1 | -5.06
48 | CN1CCN(C(=S)Nc2ccc([N+](=O)[O-])cc2)CC1 | -23.1
49 | COc1cccc(NC(=O)CN(C)C(C)C(=O)Nc2ccc(C(C)=O)cc2)c1 (stereo not shown) | -22.9
50 | Cc1cc(OC(C)C(=O)N(Cc2ccco2)C2CCS(=O)(=O)C2)cc(C)c1Cl (stereo not shown) | -1.99
51 | COCCNCCCOc1ccc(Cl)cc1Br.O=C(O)C(=O)O | -42
52 | Nc1cccnc1S(=O)(=O)c1cccc(C(F)(F)F)c1 | 5.59
53 | Cc1nc2ncnn2c(C)c1CCC(=O)N1CCN(Cc2ccccc2)CC1 | -7.67
54 | CCCCOc1ccc(CN(CCO)CCO)cc1[N+](=O)[O-].Cl | -22

Row | SMILES | hERG current change (%, negative = inhibition) at 10uM [%]
55 | CC(C)(C)C(=O)OCc1nc(-c2ccc3c(c2)OCCO3)cs1 | 10.8
56 | Cc1sc2ncnc(N3CCC(C(=O)Nc4ccc(Cl)cc4Cl)CC3)c2c1C | -7.65
57 | COC(=O)Cc1c[nH]c2cccc(OCC(O)CN(Cc3ccccc3)C(C)C)c12.O=C(O)c1ccccc1O (stereo not shown) | -63
58 | COc1ccc(C2CC(c3ccc(C)o3)=NN2C(C)=O)cc1 (stereo not shown) | 7.14
59 | CC(C)CCNC(=O)c1cc(S(=O)(=O)N2CCc3ccccc32)cn1C | 10.2
60 | O=C(c1ccco1)N1CCN(S(=O)(=O)c2ccc3c(c2)OCCO3)CC1 | -0.283
61 | CC(=O)Nc1ccc(N/C=C/C(=O)c2ccco2)cc1 | 1.94
62 | Cc1ccc(S(=O)(=O)N(CCC#N)CCN2CCCC2)cc1 | -21.9
63 | CC(=O)N(Cc1ccccc1)c1ccccc1C(=O)O | 13.1
64 | CCOC(=O)c1cc(CC)sc1NC(=O)Cc1ccccc1 | 25.9
65 | Cc1cc(N2CCOCC2)n2nc(C)c(-c3ccccc3)c2n1 | 9.17
66 | CCN(C(=O)c1nn(-c2ccc(OC)cc2)c(=O)c2c1c1ccccc1n2C)c1ccc(OC)cc1 | 18.3
67 | CC1CCN(c2ccc(C(=O)Nc3ccc4c(c3)OCO4)cc2[N+](=O)[O-])CC1 | 7.17
68 | CC(=O)N1CCC2(CC1)CC(=O)c1cc(OCC(=O)N3CCC4(CC3)OCCO4)ccc1O2 | 18.5
69 | Cc1ccc2c(c1)C(C)CC(C)(C)N2C(=O)CN1CCN(C)CC1.O=C(O)C(=O)O (stereo not shown) | -23.6
70 | COc1c(Cl)cc(C(=O)Nc2ccccc2-c2ccccc2)cc1Cl | 0.345
71 | Cn1c(=O)c2c(nc(CN3CCN(c4ccccc4)CC3)n2CCc2ccccc2)n(C)c1=O | -33.7
72 | COc1ccc(C)cc1NC(=O)c1cccc(-c2ccc(OC(C)=O)cc2)c1 | 28.5
73 | O=[N+]([O-])c1ccc(C(=S)N2CCC(Cc3ccccc3)CC2)cc1 | -32.4
74 | CC(C)Cn1c(N)c(C(=O)COC(=O)[C@H](C)NC(=O)c2ccccc2Cl)c(=O)n(C)c1=O | -53.1
75 | COc1ccc(C(=O)NCCCc2nc3ccccc3n2Cc2cc(C)ccc2C)cc1OC | -39.7
76 | COc1ccc(N2C(=O)CSCC2=O)cc1OC | 8.4
77 | CCOc1ccccc1NC(C)C(=O)Nc1cc(C(F)(F)F)ccc1N1CCOCC1 (stereo not shown) | -6.23
78 | Clc1ccc(-c2nnc(-c3ccc(Br)cc3)c(N3CCSCC3)n2)cc1 | -11.9
79 | CN1CCN(c2ncnc3nc[nH]c23)CC1 | 18.5
